According to PubChem BioAssay AID1159580 (chemical genetic matrix, 2015):
Several values for one entry are separate records, joined by “and”; a condition that tells them apart may be missing. Equal entries are not always repeated. Among all 5,500 compounds or so, about 2,000 (36%) were called active. Roughly 18% stayed inconclusive and do not appear here. No stated cut-off is given here; in the data, active means normalized growth mostly below about 0.91 (no sharp cut-off); inconclusive means no clear call, values can overlap the other calls; inactive means mostly above about 0.92. The list shows a part of the results.

Experiment: chemical genetic growth profiling, strain panel (AID 1159580);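 further: tested at 20 µM; growth read once vehicle control cultures reached saturation at 30 °C; 1 = growth at the plate median or of vehicle wells; lower values mean less growth of the strain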
Conditions: S. cerevisiae deletion strains, growth OD

Measured: normalized growth

OCCN1C[C@@H](O)[C@@H](O)C(O)C1CO (stereo partly specified)
inactive: locus YAL013W, strain DEP1, active compounds read low 1.02 | locus YAL021C, strain ccr4, active compounds read low 0.993 | locus YAL026C, strain drs2, active compounds read low 1.02 | locus YAL030W, strain snc1, active compounds read low 0.999 | locus YBL061C, strain skt5, active compounds read low 1.01 | locus YBR009C, strain hhf1, active compounds read low 1 | locus YBR021W, strain FUR4, active compounds read low 1.01 | locus YBR023C, strain chs3, active compounds read low 1 | locus YBR171W, strain sec66, active compounds read low 1.01 | locus YBR229C, strain ROT2, active compounds read low 1.02 | locus YBR231C, strain swc5, active compounds read low 1.01 | locus YBR279W, strain paf1, active compounds read low 1.01 | locus YCL011C, strain gbp2, active compounds read low 0.996 | locus YCL016C, strain dcc1, active compounds read low 0.993 | locus YCL029C, strain bik1, active compounds read low 1 | locus YCL069W, strain vba3, active compounds read low 0.991 | locus YCR088W, strain abp1, active compounds read low 0.997 | locus YDL005C, strain med2, active compounds read low 1.01 | locus YDL035C, strain GPR1, active compounds read low 1.01 | locus YDL040C, strain nat1, active compounds read low 1 | locus YDL074C, strain BRE1, active compounds read low 1.03 | locus YDL101C, strain DUN1, active compounds read low 1.01 | locus YDL134C, strain PPH21, active compounds read low 1.02 | locus YDL185W, strain tfp1, active compounds read low 0.994 | locus YDL192W, strain arf1, active compounds read low 1 | locus YDR001C, strain nth1, active compounds read low 1 | locus YDR069C, strain doa4, active compounds read low 1.01 | locus YDR101C, strain arx1, active compounds read low 1.01 | locus YDR137W, strain rgp1, active compounds read low 1.01 | locus YDR150W, strain NUM1, active compounds read low 1.02 | locus YDR159W, strain sac3, active compounds read low 1.01 | locus YDR162C, strain NBP2, active compounds read low 1.01 | locus YDR195W, strain ref2 0.992 | locus YDR297W, strain sur2, active compounds read low 1.01 | locus YDR318W, strain mcm21, active compounds read low 1 | locus YDR334W, strain swr1, active compounds read low 1.01 | locus YDR335W, strain msn5, active compounds read low 0.992 | locus YDR388W, active compounds read low 1 | locus YDR392W, strain spt3, active compounds read low 0.989 | locus YDR502C, strain sam2, active compounds read low 1 | locus YEL003W, strain gim4, active compounds read low 1.01 | locus YEL037C, strain rad23, active compounds read low 1 | locus YEL061C, strain CIN8 (second series), active compounds read low 0.989 | locus YEL061C, strain CIN8, active compounds read low 1.02 | locus YER015W, strain faa2, active compounds read low 1.01 | locus YER016W, strain bim1, active compounds read low 0.983 | locus YER110C, active compounds read low 0.993 | locus YER111C, strain swi4, active compounds read low 1.02 | locus YER155C, strain BEM2 (second series), active compounds read low 1.01 | locus YER155C, strain BEM2, active compounds read low 1.01 | locus YER167W, strain BCK2, active compounds read low 1.02 | locus YFR010W, strain ubp6, active compounds read low 1.01 | locus YGL078C, strain dbp3, active compounds read low 1.01 | locus YGL086W, strain mad1, active compounds read low 1 | locus YGL167C, strain pmr1, active compounds read low 1.01 | locus YGL173C, strain kem1, active compounds read low 1.02 | locus YGL227W, strain vid30, active compounds read low 1.01 | locus YGL240W, strain doc1, active compounds read low 1.01 | locus YGL248W, strain PDE1, active compounds read low 1.01 | locus YGL253W, strain hxk2, active compounds read low 1 | locus YGR078C, strain PAC10, active compounds read low 1.04 | locus YGR135W, strain pre9, active compounds read low 1 | locus YGR229C, strain SMI1, active compounds read low 1.02 | locus YGR252W, strain gcn5, active compounds read low 0.969 | locus YHR013C, strain ard1, active compounds read low 0.988 | locus YHR027C, strain rpn1, active compounds read low 1.01 | locus YHR030C, strain SLT2, active compounds read low 1.02 and 1.01 | locus YHR079C, strain IRE1 (second series), active compounds read low 1.01 | locus YHR079C, strain IRE1, active compounds read low 1 | locus YHR094C, strain hxt1, active compounds read low 1.01 | locus YHR129C, strain ARP1, active compounds read low 1.01 | locus YHR142W, strain chs7, active compounds read low 0.984 | locus YHR200W, strain rpn10, active compounds read low 1 | locus YIL066C, strain RNR3, active compounds read low 1.02 | locus YIL073C, strain SPO22, active compounds read low 1.03 | locus YIL125W, strain kgd1, active compounds read low 1 | locus YIR030C, strain dcg1, active compounds read low 1.01 | locus YJL092W, strain hpr5, active compounds read low 1 | locus YJL095W, strain BCK1 (second series), active compounds read low 1.01 | locus YJL095W, strain BCK1, active compounds read low 1.02 and 1.01 | locus YJL115W, strain asf1, active compounds read low 1.02 | locus YJL129C, strain trk1, active compounds read low 0.997 | locus YJL134W, strain LCB3, active compounds read low 1.01 | locus YJL154C, strain vps35, active compounds read low 0.994 | locus YJL164C, strain tpk1, active compounds read low 0.996 | locus YJL166W, strain qcr8, active compounds read low 1.01 | locus YJL168C, strain set2, active compounds read low 1 | locus YJL187C, strain SWE1 (second series), active compounds read low 1.02 | locus YJR043C, strain POL32, active compounds read low 1 | locus YJR066W, strain TOR1, active compounds read low 0.962 | locus YJR075W, strain HOC1, active compounds read low 1.01
